Assay results published in PubChem BioAssay (EPA / NIEHS).
The source made the active and inactive calls. The calls were made as follows: active = hit-call score of the fitted dose curve at least 0.9, where 1 is the maximum; inactive = score below 0.9.

target: Myc proto-oncogene protein (Homo sapiens) (UniProt P01106); assay: ATG_Myc_CIS: Attagene CIS-FACTORIAL HepG2 Assay for human Myelocytomatosis (Myc) Proto-Oncogene Transcription Factor (AID 2282990); details: HepG2, Attagene cis-reporter transcription factor activity; actives raise or lower the signal
Description: ATG_CIS is a cell-based, multiplexed-readout assay that uses HepG2, a human liver cell line, with measurements taken at 24 hours after chemical dosing in a 24-well plate.ATG_Myc_CIS is one of 52 assay component(s) measured or calculated from the ATG_CIS assay. It is designed to make measurements of mRNA induction, a form of inducible reporter, as detected with fluorescence intensity signals by Reverse transcription polymerase chain reaction (RT-PCR) and Capillary electrophoresis technology.Data from the assay component ATG_Myc_CIS was analyzed into 1 assay endpoint. This assay endpoint, ATG_Myc_CIS, was analyzed with bidirectional fitting relative to DMSO as the negative control and baseline of activity. Using a type of inducible reporter, measures of mRNA for gain or loss-of-signal activity can be used to understand the reporter gene at the transcription factor-level as they relate to the gene MYC. Furthermore, this assay endpoint can be referred to as a primary readout, because this assay has produced multiple assay endpoints where this one serves a reporter gene function. To generalize the intended target to other relatable targets, this assay endpoint is annotated to the dna binding intended target family, where the subfamily is basic helix-loop-helix leucine zipper.
Human liver HepG2 cells are transiently transfected with multiple reporter transcription units (MRTUs) in 6-well plates using FuGene 6 reagent (Roche; 3 ml FuGene/1 mg DNA). The MRTU constructs are regulated by a cis-regulating element (promoter). […] A major difference between the CIS and TRANS system is that in CIS activities of endogenous TFs are measured, whereas the TRANS assay evaluates changes in activities of exogenous, chimeric NR-Gal4 proteins. […] At the end of 24 hour incubation, total RNA was isolated using TriZol reagent (Invitrogen). The isolated RNA is then reverse-transcribed using oligo(dT) primer and Mo-MLV reverse transcriptase (Invitrogen) with DNAse I (Ambion) treatment for 30 min. The one-tenth of the produced cDNA was amplified by PCR using Taq DNA polymerase (Invitrogen) and two reporter sequence-specific primers. The PCR products were fluorescently labeled by primer extension with 6-arboxyfluorescein (6-FAM) 5'-labeled reporter sequence-specific primer (2 min at 95 C, 20 s at 68 C and 10 min at 72 C) and these products were digested with 5U of HpaI (New England Biolabs) for 2h at 37 C. The fragments were purified using Qiaquick PCR columns (Qiagen), analyzed on an ABI 3130xL genetic analyzer (Applied Biosystems) with peak positions identified by using a set of X-rhodamine (ROX)-labeled MapMarker1000 molecular weight standards (BioVentures). The raw capillary electrophoresis data was processed using Attagraph software (Attagene).

Sequence of Myc proto-oncogene protein (Homo sapiens) (P01106 whole entry, looked up): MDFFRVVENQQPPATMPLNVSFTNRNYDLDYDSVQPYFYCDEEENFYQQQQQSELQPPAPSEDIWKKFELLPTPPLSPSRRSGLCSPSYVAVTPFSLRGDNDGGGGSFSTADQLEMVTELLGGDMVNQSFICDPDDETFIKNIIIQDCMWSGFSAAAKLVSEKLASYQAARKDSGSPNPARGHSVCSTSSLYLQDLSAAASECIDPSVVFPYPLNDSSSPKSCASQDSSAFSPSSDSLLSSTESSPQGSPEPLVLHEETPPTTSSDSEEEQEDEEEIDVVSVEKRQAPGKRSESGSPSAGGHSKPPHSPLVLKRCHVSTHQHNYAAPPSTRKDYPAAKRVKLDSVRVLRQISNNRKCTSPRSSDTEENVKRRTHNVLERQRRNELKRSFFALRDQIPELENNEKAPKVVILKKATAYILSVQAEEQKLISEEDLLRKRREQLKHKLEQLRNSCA

Q: Which outcome does the source give for `O=[N+]([O-])c1cc(C(F)(F)F)c(Cl)c([N+](=O)[O-])c1Cl` here?
A: Its outcome is “inactive”.

Q: `CNC(=N[N+](=O)[O-])NCC1CCOC1` (stereo not given) was tested. Which outcome did it give?
A: Its outcome is “inactive”.

Q: With `CCC(Br)(CC)C(=O)NC(N)=O` as the molecule, how does the outcome read?
A: Its outcome is “inactive”.

Q: Which outcome does the source give for `C=CCN(CC=C)C(=O)C(Cl)Cl` here?
A: The outcome was “inactive”.

Q: For `CC(C)(c1cc(Cl)c(O)c(Cl)c1)c1cc(Cl)c(O)c(Cl)c1`, which outcome is on record?
A: Its outcome is “inactive”.

Q: `CSc1nc(N=[N+]=[N-])nc(NC(C)C)n1` was tested. Which outcome did it give?
A: The outcome was “inactive”.

Q: Which outcome does the source give for `CCC(C)c1cc([N+](=O)[O-])cc([N+](=O)[O-])c1OC(=O)C=C(C)C` (stereo not given) here?
A: The outcome was “inactive”.

Q: With `O=[N+]([O-])O.O=[N+]([O-])O.[Cd]` as the molecule, how does the AC50 read?
A: The AC50 was 0.962 µM (active).

Q: `CC(Cc1ccc(C(C)(C)C)cc1)CN1C[C@@H](C)O[C@@H](C)C1` (stereo not given in full) was tested. Which outcome did it give?
A: The outcome was “inactive”.

Q: `c1cc(OCC2CO2)ccc1Cc1ccc(OCC2CO2)cc1` (stereo not given) was tested. Which AC50 did it give?
A: Its AC50 is 22.9 µM (active).

Q: With `c1ccc2c(c1)CCCC2` as the molecule, how does the outcome read?
A: The outcome was “inactive”.

Q: Which outcome does the source give for `Nc1ccccc1C(=O)Oc1ccc2ccccc2c1` here?
A: Its outcome is “inactive”.

Q: `O=C(O)COc1ccccc1` was tested. Which outcome did it give?
A: Its outcome is “inactive”.

Q: How did the outcome turn out when `CC(C)(Cl)Cl` was run?
A: The outcome was “inactive”.

Q: For `CN1C[C@H](C(=O)N[C@]2(C)O[C@@]3(O)[C@@H]4CCCN4C(=O)[C@H](Cc4ccccc4)N3C2=O)C=C2c3cccc4[nH]cc(c34)C[C@H]21`, which outcome is on record?
A: Its outcome is “inactive”.

Q: `CC1(C)C(=O)NC(=O)NC1=O` was tested. Which outcome did it give?
A: Its outcome is “inactive”.

Q: How did the outcome turn out when `SCc1ccco1` was run?
A: Its outcome is “inactive”.

Q: How did the outcome turn out when `CCOC(=O)COc1ccc(Cl)cc1Cl` was run?
A: The outcome was “inactive”.

Q: For `O=[N+]([O-])O`, which outcome is on record?
A: Its outcome is “inactive”.

Q: Which outcome does the source give for `O=P(O)(Oc1ccccc1)Oc1ccccc1` here?
A: The outcome was “inactive”.

Q: With `ClCC(Cl)Cl` as the molecule, how does the outcome read?
A: The outcome was “inactive”.

Q: Which outcome does the source give for `COc1cc(OC)nc(Oc2cccc(Oc3nc(OC)cc(OC)n3)c2C(=O)O)n1` here?
A: The outcome was “inactive”.

Q: How did the outcome turn out when `C=CCO` was run?
A: Its outcome is “inactive”.

Q: Which outcome does the source give for `Oc1cc(Cl)ccc1Cl` here?
A: Its outcome is “inactive”.

Q: Which outcome does the source give for `C=C(Cl)CCl` here?
A: Its outcome is “inactive”.

Q: For `Cc1ccccc1CCl`, which outcome is on record?
A: Its outcome is “inactive”.

Q: `O=S(=O)(c1ccccc1)c1ccccc1` was tested. Which outcome did it give?
A: The outcome was “inactive”.

Q: For `O=C(CCN1CC1)OCC(CO)(COC(=O)CCN1CC1)COC(=O)CCN1CC1`, which outcome is on record?
A: Its outcome is “inactive”.

Q: Which outcome does the source give for `CC1CCC(=O)O1` (stereo not given) here?
A: Its outcome is “inactive”.

Q: Which outcome does the source give for `CC(=O)/C=C/c1ccccc1` here?
A: The outcome was “inactive”.

Q: `O=C1C(Cl)=C(Cl)C(=O)C(Cl)=C1Cl` was tested. Which outcome did it give?
A: Its outcome is “inactive”.

Q: `CC(C)C(=O)Cl` was tested. Which outcome did it give?
A: Its outcome is “inactive”.

Q: `CCC(=O)c1ccc(Cl)cc1` was tested. Which outcome did it give?
A: The outcome was “inactive”.

Q: How did the outcome turn out when `CCNCC` was run?
A: Its outcome is “inactive”.

Q: How did the outcome turn out when `CCC1CCC(=O)O1` (stereo not given) was run?
A: The outcome was “inactive”.

Q: For `O=C(O)CCCc1ccc(N(CCCl)CCCl)cc1`, which outcome is on record?
A: The outcome was “inactive”.

Q: `COCC(=O)N(c1c(C)cccc1C)N1CCOC1=O` was tested. Which outcome did it give?
A: Its outcome is “inactive”.

Q: How did the outcome turn out when `Nc1ccc(Cl)c(Cl)c1` was run?
A: Its outcome is “inactive”.

Q: `O=C(NCNC(=O)NC1C(=O)NC(=O)N1CO)NC1C(=O)NC(=O)N1CO` (stereo not given) was tested. Which outcome did it give?
A: The outcome was “inactive”.

Q: How did the outcome turn out when `N#CCNCC#N` was run?
A: The outcome was “inactive”.
